Experimental data: the supplement of paper PMC12494721
Counter-ions that a name gives are not always drawn.

Assays:
Details in all cases: incubation time: 27 h, anaerobic, 37 °C;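 for the amine columns active = adjusted P below 0.05 in both replicates with a change the same way and a mean fold change under 0.8 or over 1.25; inactive = the rest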
[1] = tested on: Clostridium sporogenes DSM 1664; assay: growth (OD595) fold change vs plate DMSO controls (fold change (ratio)); higher = more growth
Summary of the method: (§1)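 After 27 h at 37 °C under anaerobic conditions, 96-well cultures in mGAM were shaken and read at 595 nm. The readings were blank-subtracted, corrected for compound background using 20 µM compound solutions in water, and converted to OD with a calibration factor of 5. Growth is defined as the fold change over the median of DMSO controls on each plate. Fold changes above 1.5 were set to NA, and each value is the mean of 2 biological replicates.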

[2] = tested on: Escherichia coli IAI1; assay: as above
Summary of the method: as §1

[3] = tested on: Klebsiella aerogenes DSM 30053; assay: as above
Summary of the method: as §1

[4] = tested on: Ruminococcus gnavus DSM 108212; assay: as above
Summary of the method: as §1

[5] = tested on: Klebsiella aerogenes DSM 30053; assay: fold change of Histamine concentration vs plate DMSO controls (fold change (ratio)); higher = more amine produced, active = hit call of the paper (significant change in both replicates, either direction)
Summary of the method: (§2)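 Extracts of whole anaerobic mGAM cultures were analysed for amines by LC–triple-quadrupole MS with dynamic MRM and external calibration curves, with drift corrected within batch. Four gut strains were grown at 37 °C for 27 h in 80 µL wells with compounds at 20 µM final, sweeteners at 50 µM final. Each value expresses fold change over plate DMSO controls. The average of 2 biological replicates is shown.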

[6] = tested on: Clostridium sporogenes DSM 1664; assay: fold change of Tryptamine concentration vs plate DMSO controls (fold change (ratio)); higher = more amine produced, active = hit call of the paper (significant change in both replicates, either direction)
Summary of the method: as §2

[7] = tested on: Ruminococcus gnavus DSM 108212; assay: as above
Summary of the method: as §2

[8] = tested on: Escherichia coli IAI1; assay: fold change of Putrescine concentration vs plate DMSO controls (fold change (ratio)); higher = more amine produced, active = hit call of the paper (significant change in both replicates, either direction)
Summary of the method: as §2

[9] = tested on: Klebsiella aerogenes DSM 30053; assay: as above
Summary of the method: as §2

[10] = tested on: Escherichia coli IAI1; assay: fold change of Cadaverine concentration vs plate DMSO controls (fold change (ratio)); higher = more amine produced, active = hit call of the paper (significant change in both replicates, either direction)
Summary of the method: as §2

[11] = tested on: Klebsiella aerogenes DSM 30053; assay: as above
Summary of the method: as §2

[12] = tested on: Ruminococcus gnavus DSM 108212; assay: fold change of 2-Phenylethylamine concentration vs plate DMSO controls (fold change (ratio)); higher = more amine produced, active = hit call of the paper (significant change in both replicates, either direction)
Summary of the method: as §2

Compound: CN[C@@H]1[C@H](O[C@H]2[C@H](O[C@H]3[C@H](O)[C@@H](O)[C@H](NC(=N)N)[C@@H](O)[C@@H]3NC(=N)N)O[C@@H](C)[C@]2(O)CO)O[C@@H](CO)[C@H](O)[C@H]1O [Dihydrostreptomycin sulfate] (20 µM)
- growth [1]: 1.08
- growth [2]: 0.98
- growth [3]: 0.92
- growth [4]: 0.933
- fold change of Histamine concentration [5]: 0.704 (inactive)
- fold change of Tryptamine concentration [6]: 1.25 (inactive)
- fold change of Tryptamine concentration [7]: 0.984 (inactive)
- fold change of Putrescine concentration [8]: 0.958 (inactive)
- fold change of Putrescine concentration [9]: 0.922 (inactive)
- fold change of Cadaverine concentration [10]: 1.01 (inactive)
- fold change of Cadaverine concentration [11]: 0.993 (inactive)
- fold change of 2-Phenylethylamine concentration [12]: 0.991 (inactive)

Compound: CCCNC(=O)NS(=O)(=O)c1ccc(Cl)cc1 [Chlorpropamide] (20 µM)
- growth [1]: 0.913
- growth [2]: 1.03
- growth [3]: 0.983
- growth [4]: 1.03
- fold change of Histamine concentration [5]: 1.17 (inactive)
- fold change of Tryptamine concentration [6]: 0.956 (inactive)
- fold change of Tryptamine concentration [7]: 1.13 (inactive)
- fold change of Putrescine concentration [8]: 0.938 (inactive)
- fold change of Putrescine concentration [9]: 1.03 (inactive)
- fold change of Cadaverine concentration [10]: 0.993 (inactive)
- fold change of Cadaverine concentration [11]: 1.1 (inactive)
- fold change of 2-Phenylethylamine concentration [12]: 1.31 (active)

Compound: CCOC(=O)[C@H](CCc1ccccc1)N[C@@H](C)C(=O)N1CCC[C@H]1C(=O)O [Enalapril maleate] (20 µM)
- growth [1]: 1.07
- growth [2]: 1.07
- growth [3]: 1.05
- growth [4]: 1.15
- fold change of Histamine concentration [5]: 0.936 (inactive)
- fold change of Tryptamine concentration [6]: 1 (inactive)
- fold change of Tryptamine concentration [7]: 1.09 (inactive)
- fold change of Putrescine concentration [8]: 1.03 (inactive)
- fold change of Putrescine concentration [9]: 0.959 (inactive)
- fold change of Cadaverine concentration [10]: 0.967 (inactive)
- fold change of Cadaverine concentration [11]: 1.02 (inactive)
- fold change of 2-Phenylethylamine concentration [12]: 1.1 (inactive)

Compound: CCOC(=O)[C@H](CCc1ccccc1)N[C@H]1CCc2ccccc2N(CC(=O)O)C1=O [Benazepril hydrochloride] (20 µM)
- growth [1]: 1.03
- growth [2]: 1
- growth [3]: 1
- growth [4]: 1.02
- fold change of Histamine concentration [5]: 1 (inactive)
- fold change of Tryptamine concentration [6]: 1.06 (inactive)
- fold change of Tryptamine concentration [7]: 1.02 (inactive)
- fold change of Putrescine concentration [8]: 0.997 (inactive)
- fold change of Putrescine concentration [9]: 0.981 (inactive)
- fold change of Cadaverine concentration [10]: 0.989 (inactive)
- fold change of Cadaverine concentration [11]: 1.02 (inactive)
- fold change of 2-Phenylethylamine concentration [12]: 1.01 (inactive)

Compound: Nc1c(Br)cc(Br)cc1CN[C@H]1CC[C@H](O)CC1 [Ambroxol hydrochloride] (20 µM)
- growth [1]: 0.943
- growth [2]: 1.07
- growth [3]: 0.958
- growth [4]: 0.75
- fold change of Histamine concentration [5]: 1.03 (inactive)
- fold change of Tryptamine concentration [6]: 1.04 (inactive)
- fold change of Tryptamine concentration [7]: 1 (inactive)
- fold change of Putrescine concentration [8]: 1.05 (inactive)
- fold change of Putrescine concentration [9]: 1 (inactive)
- fold change of Cadaverine concentration [10]: 1.01 (inactive)
- fold change of Cadaverine concentration [11]: 0.991 (inactive)
- fold change of 2-Phenylethylamine concentration [12]: 0.985 (inactive)

Compound: NS(=O)(=O)c1cc2c(cc1Cl)NC(C(Cl)Cl)NS2(=O)=O (centres undefined) [Trichlormethiazide] (20 µM)
- growth [1]: 1.14
- growth [2]: 1.08
- growth [3]: 1.01
- growth [4]: 1.07
- fold change of Histamine concentration [5]: 1.05 (inactive)
- fold change of Tryptamine concentration [6]: 1.05 (inactive)
- fold change of Tryptamine concentration [7]: 1.03 (inactive)
- fold change of Putrescine concentration [8]: 1.11 (inactive)
- fold change of Putrescine concentration [9]: 1.02 (inactive)
- fold change of Cadaverine concentration [10]: 1.03 (inactive)
- fold change of Cadaverine concentration [11]: 0.984 (inactive)
- fold change of 2-Phenylethylamine concentration [12]: 1.01 (inactive)

Compound: COc1cccc2c1C(=O)c1c(O)c3c(c(O)c1C2=O)C[C@@](O)(C(=O)CO)C[C@@H]3O[C@H]1C[C@H](N)[C@@H](O)[C@H](C)O1 [Epirubicin hydrochloride] (20 µM)
- growth [1]: 0.607
- growth [2]: 0.0185
- growth [3]: 0
- growth [4]: 0.386
- fold change of Histamine concentration [5]: 1.01 (inactive)
- fold change of Tryptamine concentration [6]: 0.953 (inactive)
- fold change of Tryptamine concentration [7]: 0.966 (inactive)
- fold change of Putrescine concentration [8]: 1.07 (inactive)
- fold change of Putrescine concentration [9]: 0.998 (inactive)
- fold change of Cadaverine concentration [10]: 1.04 (inactive)
- fold change of Cadaverine concentration [11]: 1.02 (inactive)
- fold change of 2-Phenylethylamine concentration [12]: 0.934 (inactive)

Compound: Cc1cc(NS(=O)(=O)c2ccc(N)cc2)no1 [Sulfamethoxazole] (20 µM)
- growth [1]: 1.01
- growth [2]: 1.11
- growth [3]: 1.06
- growth [4]: 0.913
- fold change of Histamine concentration [5]: 1.12 (inactive)
- fold change of Tryptamine concentration [6]: 0.999 (inactive)
- fold change of Tryptamine concentration [7]: 1.01 (inactive)
- fold change of Putrescine concentration [8]: 1.13 (inactive)
- fold change of Putrescine concentration [9]: 1.03 (inactive)
- fold change of Cadaverine concentration [10]: 0.911 (inactive)
- fold change of Cadaverine concentration [11]: 1 (inactive)
- fold change of 2-Phenylethylamine concentration [12]: 0.978 (inactive)

Compound: Cc1cc2nc3c(=O)[nH]c(=O)nc-3n(C[C@H](O)[C@H](O)[C@H](O)CO)c2cc1C [Riboflavine] (20 µM)
- growth [1]: 1.09
- growth [2]: 0.982
- growth [3]: 0.997
- growth [4]: 0.982
- fold change of Histamine concentration [5]: 0.984 (inactive)
- fold change of Tryptamine concentration [6]: 1 (inactive)
- fold change of Tryptamine concentration [7]: 1.08 (inactive)
- fold change of Putrescine concentration [8]: 0.989 (inactive)
- fold change of Putrescine concentration [9]: 0.964 (inactive)
- fold change of Cadaverine concentration [10]: 1.01 (inactive)
- fold change of Cadaverine concentration [11]: 0.994 (inactive)
- fold change of 2-Phenylethylamine concentration [12]: 1.15 (inactive)

Compound: COc1ccccc1O [Guaiacol] (20 µM)
- growth [1]: 0.997
- growth [2]: 1
- growth [3]: 1
- growth [4]: 1.02
- fold change of Histamine concentration [5]: 0.966 (inactive)
- fold change of Tryptamine concentration [6]: 1.03 (inactive)
- fold change of Tryptamine concentration [7]: 1.05 (inactive)
- fold change of Putrescine concentration [8]: 0.994 (inactive)
- fold change of Putrescine concentration [9]: 0.999 (inactive)
- fold change of Cadaverine concentration [10]: 1.02 (inactive)
- fold change of Cadaverine concentration [11]: 0.988 (inactive)
- fold change of 2-Phenylethylamine concentration [12]: 1.06 (inactive)

Compound: COc1ccc(CCC(=O)c2c(O)cc(O[C@@H]3O[C@H](CO)[C@@H](O)[C@H](O)[C@H]3O[C@@H]3O[C@@H](C)[C@H](O)[C@@H](O)[C@H]3O)cc2O)cc1O [Neohesperidin Dihydrochalcone (Nhdc)] (50 µM)
- growth [1]: 1.25
- growth [2]: 0.987
- growth [3]: 1.01
- growth [4]: 1.05
- fold change of Histamine concentration [5]: 1.02 (inactive)
- fold change of Tryptamine concentration [6]: 1.01 (inactive)
- fold change of Tryptamine concentration [7]: 0.995 (inactive)
- fold change of Putrescine concentration [8]: 1.01 (inactive)
- fold change of Putrescine concentration [9]: 1.02 (inactive)
- fold change of Cadaverine concentration [10]: 0.96 (inactive)
- fold change of Cadaverine concentration [11]: 0.99 (inactive)
- fold change of 2-Phenylethylamine concentration [12]: 0.961 (inactive)

Compound: C[N+](C)(CCOc1ccccc1)Cc1ccccc1.O=C([O-])c1cc2ccccc2cc1O [Bephenium hydroxynaphthoate] (20 µM)
- growth [1]: 0.816
- growth [2]: 0.99
- growth [3]: 0.976
- growth [4]: 0.995
- fold change of Histamine concentration [5]: 1.04 (inactive)
- fold change of Tryptamine concentration [6]: 1.16 (inactive)
- fold change of Tryptamine concentration [7]: 1.04 (inactive)
- fold change of Putrescine concentration [8]: 0.854 (inactive)
- fold change of Putrescine concentration [9]: 0.99 (inactive)
- fold change of Cadaverine concentration [10]: 1.51 (active)
- fold change of Cadaverine concentration [11]: 0.992 (inactive)
- fold change of 2-Phenylethylamine concentration [12]: 1.06 (inactive)
